# The list shows a part of the results. Results filed as inconclusive are left out. Calls of active or inactive are those of the source. Calls come from the whole dose curve; as a rule, active = well fitted inhibition curve with a large enough effect; inconclusive = small, poorly fitted or top-dose-only effect; inactive = no such curve, though single readings can be large or run the other way.
# Molecular target: Isocitrate dehydrogenase [NADP] cytoplasmic (Homo sapiens) (UniProt O75874)
# Test: qHTS for Inhibitors of mutant isocitrate dehydrogenase 1 (IDH1): Confirmation of Cherrypicks; note: nearly all actives have a fitted effect of over 50% in size
# Conditions: IDH1 R132H enzyme, NADPH diaphorase/resazurin fluorescence
# Excerpt: Malignant glioblastomas (WHO grade IV), including primary and secondary glioblastomas, are among the most lethal with a median survival of one year, and unfortunately they are also the most prevalent type of brain tumors. By and large the standard of care of gliomas remains the use of the oral alkylating agent temozolomide and radiotherapy following surgical tumor resection. There is an urgent unmet medical need for novel therapeutics for gliomas. IDH mutations occur in up to 70% of grade II-IV secondary glioblastomas, and IDH1 R132H is the most prevalent mutation. […] Wild-type IDH1 catalyzes the conversion of isocitrate to -ketoglutarate with the concomitant reduction of NADP+ to NADPH. […] Inhibition of the IDH1 R132H enzymatic reaction leads to an increase in the amount of NADPH relative to a DMSO control and a concomitant increase in the fluorescence of the diaphorase/resazurin enzyme product resorufin at 590 nm. […]
# Enzyme buffer was dispensed into black, solid 1536-well plates at 3 microL/well in 20 mM Tris buffer, pH 7.5, containing final concentrations of 10 mM MgCl2, 20 mM NaCl, 0.001% Tween20, 0.05% BSA, 2 mM beta-ME and 5.2 nM IDH1 R132H. […] The inherent compound fluorescence was measured at this point at 590 nm on a ViewLux plate reader (Ex 525, Em 598, bodipy filter). […] The %Activity was determined from the corrected fluorescence values. […]
# Potency is the fitted concentration of half-maximal effect.
# Chain of Isocitrate dehydrogenase [NADP] cytoplasmic (Homo sapiens) (O75874 whole entry R132H, change not shown): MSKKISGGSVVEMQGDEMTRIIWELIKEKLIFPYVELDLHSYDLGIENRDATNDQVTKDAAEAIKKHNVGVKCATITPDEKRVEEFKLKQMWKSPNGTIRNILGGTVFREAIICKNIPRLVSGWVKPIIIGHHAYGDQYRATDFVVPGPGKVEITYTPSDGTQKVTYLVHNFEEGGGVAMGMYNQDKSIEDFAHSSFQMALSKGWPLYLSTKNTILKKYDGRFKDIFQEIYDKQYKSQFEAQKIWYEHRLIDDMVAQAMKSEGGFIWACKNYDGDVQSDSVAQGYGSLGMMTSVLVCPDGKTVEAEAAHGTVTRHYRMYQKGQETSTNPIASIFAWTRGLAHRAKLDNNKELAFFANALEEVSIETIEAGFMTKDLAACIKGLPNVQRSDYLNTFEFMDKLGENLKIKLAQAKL
compound,measurement,value
CC(C)(C)c1ccc(S(=O)(=O)Nc2ccc(O)c(Sc3nc4ccccc4s3)c2)cc1,Potency,15.8 µM (active)

# Reference: PubChem BioAssay AID624002 (National Center for Advancing Translational Sciences (NCATS), 2012)
